Measurements taken from PubChem BioAssay (NCATS).
Values without a mark were called inactive. Results filed as inconclusive are left out. A call without a number means that no potency is given here. Active and inactive are the calls of the source. Unless noted, calls come from the whole dose curve; as a rule, active = well fitted curve in the direction sought with a large enough effect; inconclusive = small, poorly fitted or top-dose-only effect, or another doubt; inactive = no such curve, though single readings can be large; an effect the other way counts as inactive or inconclusive.

How the values were obtained:
[1] = target: Glucocorticoid receptor (Homo sapiens) (UniProt P04150); experiment: GR-GFP Redistribution (AID 450;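 active = compounds whose dose series gives a full or clear partial fitted curve of increased nuclear translocation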; note: potency is the fitted concentration of half-maximal effect); conditions: U2OS GR-GFP nuclear translocation, laser cytometry, 2 h
Glucocorticoid receptor (Homo sapiens), sequence (P04150 whole entry, looked up, the tested form may be a part): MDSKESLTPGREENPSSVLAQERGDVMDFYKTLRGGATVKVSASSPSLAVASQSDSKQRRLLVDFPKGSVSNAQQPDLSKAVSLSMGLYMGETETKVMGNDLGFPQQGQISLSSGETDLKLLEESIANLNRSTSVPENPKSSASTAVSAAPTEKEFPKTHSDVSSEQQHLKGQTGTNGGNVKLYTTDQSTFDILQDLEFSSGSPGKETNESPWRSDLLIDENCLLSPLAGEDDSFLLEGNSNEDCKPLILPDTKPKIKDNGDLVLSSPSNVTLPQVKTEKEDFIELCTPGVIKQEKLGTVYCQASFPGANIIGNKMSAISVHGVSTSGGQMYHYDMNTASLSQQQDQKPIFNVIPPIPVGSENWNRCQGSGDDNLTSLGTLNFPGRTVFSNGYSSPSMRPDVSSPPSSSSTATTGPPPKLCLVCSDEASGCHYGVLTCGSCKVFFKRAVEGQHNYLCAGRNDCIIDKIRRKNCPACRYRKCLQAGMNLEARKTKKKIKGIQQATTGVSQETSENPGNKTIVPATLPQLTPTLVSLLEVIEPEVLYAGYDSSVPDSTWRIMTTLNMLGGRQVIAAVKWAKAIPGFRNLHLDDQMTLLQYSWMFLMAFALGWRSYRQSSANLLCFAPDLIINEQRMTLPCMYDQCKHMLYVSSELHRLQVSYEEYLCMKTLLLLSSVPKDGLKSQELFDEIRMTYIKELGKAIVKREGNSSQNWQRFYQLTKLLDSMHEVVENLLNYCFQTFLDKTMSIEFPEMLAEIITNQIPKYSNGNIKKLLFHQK

[2] = target: Glucocorticoid receptor (Homo sapiens) (UniProt P04150); experiment: GR-EFC Redistribution (AID 451; calls by dose curve; note: potency is the fitted concentration of half-maximal effect); conditions: CHO-K1 GR-EFC translocation, beta-gal luminescence, 2 h
In short: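 CHO-K1 cells expressing nuclear EA and GR-ED fragments of b-gal; compounds titrated up to 46 uM final, 2 h at 37 C. GR nuclear translocation read as complemented b-gal luminescence after 1 h RT detection.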

[3] = target: Mitogen-activated protein kinase 10 (Mus musculus) (UniProt Q61831); experiment: JNK3 AlphaScreen Assay (AID 530; active = well fitted curve in either direction with a large enough effect, not every such curve was filed as active;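 note: kinase came from lysate of stimulated human HepG2 cells; signal reports phosphorylation of biotinylated GST-cJun 1-79 at Ser73 with 10 µM ATP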); conditions: JNK3 lysate, c-Jun phosphorylation; series mostly up to 57.1 µM
In short: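 HepG2 lysate (IL-1b/TNFa pre-activated) + biotin-GST-cJun 1-79 + anti-pSer73 cJun; cpd titration, 15 min RT; ATP 10 uM start; Tris pH 7.6, MgCl2, DTT, vanadate; beads in EDTA buffer; AlphaScreen.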

[4] = target: Cytochrome P450 2C9 (Homo sapiens) (UniProt P11712); experiment: qHTS Assay for Inhibitors and Substrates of Cytochrome P450 2C9 (AID 883); conditions: recombinant CYP2C9, luciferin-H luminescence, 60 min; series mostly up to 57.1 µM; note: potency is the fitted concentration of half-maximal effect; nearly all actives have a fitted effect of over 60% in size
Cytochrome P450 2C9 (Homo sapiens), sequence (P11712 whole entry, looked up): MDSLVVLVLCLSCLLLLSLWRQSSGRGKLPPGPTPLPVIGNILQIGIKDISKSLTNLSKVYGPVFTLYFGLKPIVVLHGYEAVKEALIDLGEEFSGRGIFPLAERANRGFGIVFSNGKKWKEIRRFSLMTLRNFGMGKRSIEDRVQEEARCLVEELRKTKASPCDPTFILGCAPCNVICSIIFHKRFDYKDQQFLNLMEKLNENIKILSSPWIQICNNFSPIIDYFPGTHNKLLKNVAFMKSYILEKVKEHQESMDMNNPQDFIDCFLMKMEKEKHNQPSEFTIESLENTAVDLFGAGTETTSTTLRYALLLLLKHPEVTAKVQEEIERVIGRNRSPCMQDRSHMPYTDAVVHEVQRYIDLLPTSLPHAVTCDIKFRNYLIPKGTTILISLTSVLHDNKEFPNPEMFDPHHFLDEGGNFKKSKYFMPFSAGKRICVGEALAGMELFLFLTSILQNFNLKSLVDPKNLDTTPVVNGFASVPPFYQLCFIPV
In short: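 Human CYP2C9 (10nM) with Luciferin-H at 100uM (its KM) in 25mM KPO4; compound preincubated 10 min at 37C, then NADPH regeneration for 60 min at 37C. Luciferin read by luminescence after detection reagent; normalized to 57uM sulphaphenazole as full inhibition.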

[5] = target: Cytochrome P450 3A4 (Homo sapiens) (UniProt P08684); experiment: qHTS Assay for Activators of Cytochrome P450 3A4 (AID 885); conditions: recombinant CYP3A4, Luciferin-PPXE luminescence, 60 min; series mostly up to 57.1 µM; note: nearly all actives have a fitted effect of over 65% in size
Cytochrome P450 3A4 (Homo sapiens), sequence (P08684 whole entry, looked up): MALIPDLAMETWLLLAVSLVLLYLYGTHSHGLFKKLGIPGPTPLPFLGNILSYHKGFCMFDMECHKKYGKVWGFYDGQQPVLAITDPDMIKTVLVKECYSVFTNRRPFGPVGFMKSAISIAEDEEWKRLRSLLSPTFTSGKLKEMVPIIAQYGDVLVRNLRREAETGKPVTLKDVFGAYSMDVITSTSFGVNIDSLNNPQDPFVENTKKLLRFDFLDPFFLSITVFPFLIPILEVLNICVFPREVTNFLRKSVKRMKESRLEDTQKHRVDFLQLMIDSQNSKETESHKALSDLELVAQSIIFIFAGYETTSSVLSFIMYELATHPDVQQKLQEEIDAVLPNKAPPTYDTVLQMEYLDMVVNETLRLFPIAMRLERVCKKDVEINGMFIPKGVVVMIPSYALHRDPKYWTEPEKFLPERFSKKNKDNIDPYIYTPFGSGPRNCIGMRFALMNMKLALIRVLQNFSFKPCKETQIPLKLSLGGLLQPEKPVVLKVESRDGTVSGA
In short: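 Using 20nM recombinant human CYP3A4 in potassium phosphate (200mM), substrate Luciferin-PPXE at 25uM, luminescent luciferin detection followed a 60-min RT NADPH reaction; data scaled to 57 uM ketoconazole.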

[6] = target: Cytochrome P450 2C19 (Homo sapiens) (UniProt P33261); experiment: qHTS Assay for Inhibitors and Substrates of Cytochrome P450 2C19 (AID 899); conditions: recombinant CYP2C19, luciferin-H EGE luminescence; series mostly up to 57.1 µM; note: potency is the fitted concentration of half-maximal effect; nearly all actives have a fitted effect of over 60% in size
Cytochrome P450 2C19 (Homo sapiens), sequence (P33261 whole entry, looked up): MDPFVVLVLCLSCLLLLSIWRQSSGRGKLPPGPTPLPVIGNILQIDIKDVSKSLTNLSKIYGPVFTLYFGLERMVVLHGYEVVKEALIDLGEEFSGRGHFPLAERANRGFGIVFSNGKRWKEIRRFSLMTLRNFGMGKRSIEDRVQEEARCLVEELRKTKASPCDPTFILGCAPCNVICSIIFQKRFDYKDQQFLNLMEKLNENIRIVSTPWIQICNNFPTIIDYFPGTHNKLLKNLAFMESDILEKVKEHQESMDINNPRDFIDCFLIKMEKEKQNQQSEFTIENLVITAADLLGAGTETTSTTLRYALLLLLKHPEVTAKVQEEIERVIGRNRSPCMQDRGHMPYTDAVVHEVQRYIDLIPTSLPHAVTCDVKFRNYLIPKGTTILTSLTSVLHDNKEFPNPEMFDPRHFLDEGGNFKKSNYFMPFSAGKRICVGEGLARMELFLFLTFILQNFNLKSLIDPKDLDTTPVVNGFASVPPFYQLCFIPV
In short: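 5 nM human CYP2C19 with 10uM Luciferin-H EGE (at KM) in 50mM KPO4, compound preincubated 10 min at 37C, then NADPH regeneration for 60 min at 37C. Luciferin read by luminescence after detection reagent; normalized to 57uM ketoconazole as full inhibition.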

[7] = target: Ubiquitin carboxyl-terminal hydrolase 1 (Homo sapiens) (UniProt O94782); experiment: Inhibitors of USP1/UAF1: Pilot qHTS (AID 504865); conditions: purified USP1/UAF1, Ub-rhodamine cleavage fluorescence; series mostly up to 114 µM; note: nearly all actives have a fitted effect of over 35% in size; note: potency is the fitted concentration of half-maximal effect
Ubiquitin carboxyl-terminal hydrolase 1 (Homo sapiens), sequence (O94782 whole entry, looked up): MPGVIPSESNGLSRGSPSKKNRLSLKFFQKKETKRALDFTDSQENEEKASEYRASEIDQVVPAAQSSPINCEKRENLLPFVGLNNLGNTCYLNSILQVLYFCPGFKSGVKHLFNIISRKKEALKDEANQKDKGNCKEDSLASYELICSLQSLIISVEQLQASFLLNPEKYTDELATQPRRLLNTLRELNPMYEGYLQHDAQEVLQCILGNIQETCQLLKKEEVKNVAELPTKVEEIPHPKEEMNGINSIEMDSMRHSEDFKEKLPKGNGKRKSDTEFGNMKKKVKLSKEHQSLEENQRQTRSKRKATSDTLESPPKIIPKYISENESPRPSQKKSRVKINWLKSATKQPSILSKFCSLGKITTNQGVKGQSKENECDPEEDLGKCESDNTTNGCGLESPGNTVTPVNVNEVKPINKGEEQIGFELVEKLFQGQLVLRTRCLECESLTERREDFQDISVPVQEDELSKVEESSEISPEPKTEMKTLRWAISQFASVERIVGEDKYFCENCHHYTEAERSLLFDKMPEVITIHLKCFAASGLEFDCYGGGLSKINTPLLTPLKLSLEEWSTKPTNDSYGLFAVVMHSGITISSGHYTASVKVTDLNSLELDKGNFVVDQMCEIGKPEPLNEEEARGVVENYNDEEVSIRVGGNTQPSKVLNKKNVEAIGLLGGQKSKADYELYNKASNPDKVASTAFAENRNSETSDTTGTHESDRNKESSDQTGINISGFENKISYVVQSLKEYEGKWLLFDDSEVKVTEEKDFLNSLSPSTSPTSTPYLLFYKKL
In short: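 1nM USP1/UAF1 + cpd, 15 min RT; start w/ Ub-Rho 150nM final; kinetic FL 480/540 nm, 6 reads q60 s. Buffer 50mM HEPES pH 7.8, 0.5mM EDTA, 1mM TCEP, 0.01% Tween-20, 0.1 mg/ml BSA.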

[8] = target: DNA dC->dU-editing enzyme APOBEC-3G (Homo sapiens) (UniProt Q9HC16); experiment: qHTS for inhibitors of Vif-A3G interactions: Validation (AID 588379); conditions: Vif-A3G protein interaction assay; series mostly up to 46.1 µM; note: potency is the fitted concentration of half-maximal effect
DNA dC->dU-editing enzyme APOBEC-3G (Homo sapiens), sequence (Q9HC16 whole entry, looked up): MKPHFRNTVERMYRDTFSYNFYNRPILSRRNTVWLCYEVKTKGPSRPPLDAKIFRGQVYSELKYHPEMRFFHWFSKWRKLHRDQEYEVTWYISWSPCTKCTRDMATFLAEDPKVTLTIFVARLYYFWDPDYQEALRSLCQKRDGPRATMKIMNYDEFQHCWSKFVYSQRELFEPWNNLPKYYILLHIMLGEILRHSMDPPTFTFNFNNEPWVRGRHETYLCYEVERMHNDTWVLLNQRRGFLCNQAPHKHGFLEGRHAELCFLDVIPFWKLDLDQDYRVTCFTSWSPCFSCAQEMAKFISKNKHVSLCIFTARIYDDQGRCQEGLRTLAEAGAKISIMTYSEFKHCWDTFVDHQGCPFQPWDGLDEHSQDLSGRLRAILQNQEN
In short: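 Yellow fluorescence (Ex 488, Em 500-530) of Vif-coexpressing HeLa A3G-eYFP cells, scanned by Acumen cytometer, reports blocked A3G degradation. Cells plated at 700/well overnight at 37 deg C before compound addition, then a further overnight compound incubation at 37 deg C.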

[9] = tested on: Zika virus NS2B-NS3 protease; experiment: Primary screen GU AMC qHTS for Zika virus inhibitors (AID 1347154); conditions: Zika NS2B-NS3 unlinked protease, AMC fluorogenic substrate; series mostly up to 54.1 µM; note: nearly all actives have a fitted effect of over 70% in size
In short: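 Unlinked Zika NS2B hydrophilic domain–NS3 protease complex at 25 nM in 10 mM Tris-HCl pH 8.0, 0.01% Tween 20, with an AMC peptide substrate. Fluorescence change (340/450 nm) over 15 min at room temperature, normalized to controls, fitted to 4-parameter Hill.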

[10] = Primary qHTS for small molecule stabilizers of the endoplasmic reticulum resident proteome: Secreted ER Calcium Modulated Protein (SERCaMP) assay (AID 1508630); conditions: SH-SY5Y GLuc-SERCaMP (Gaussia luciferase released on ER calcium loss) secretion, thapsigargin, luminescence; series mostly up to 38.4 µM
In short: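 The SH-SY5Y reporter protocol was run at 3 concentrations up to 38.3 uM (primary) or 11 concentrations (follow-up): 16 h compound, 100 nM thapsigargin for 4 h, then extracellular luciferase luminescence.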

[11] = target: 3',5'-cyclic-AMP phosphodiesterase 4B (Homo sapiens) (UniProt Q07343); experiment: qHTS Assay for Inhibitors of PDE-IV (AID 607; active = well fitted activation curve with a large enough effect in the main read-out, with a control signal flat, not every such curve was filed as active); conditions: HEK293 ACTOne CNG channel cells, membrane potential fluorescence; series mostly up to 22.9 µM
3',5'-cyclic-AMP phosphodiesterase 4B (Homo sapiens), sequence (Q07343 whole entry, looked up): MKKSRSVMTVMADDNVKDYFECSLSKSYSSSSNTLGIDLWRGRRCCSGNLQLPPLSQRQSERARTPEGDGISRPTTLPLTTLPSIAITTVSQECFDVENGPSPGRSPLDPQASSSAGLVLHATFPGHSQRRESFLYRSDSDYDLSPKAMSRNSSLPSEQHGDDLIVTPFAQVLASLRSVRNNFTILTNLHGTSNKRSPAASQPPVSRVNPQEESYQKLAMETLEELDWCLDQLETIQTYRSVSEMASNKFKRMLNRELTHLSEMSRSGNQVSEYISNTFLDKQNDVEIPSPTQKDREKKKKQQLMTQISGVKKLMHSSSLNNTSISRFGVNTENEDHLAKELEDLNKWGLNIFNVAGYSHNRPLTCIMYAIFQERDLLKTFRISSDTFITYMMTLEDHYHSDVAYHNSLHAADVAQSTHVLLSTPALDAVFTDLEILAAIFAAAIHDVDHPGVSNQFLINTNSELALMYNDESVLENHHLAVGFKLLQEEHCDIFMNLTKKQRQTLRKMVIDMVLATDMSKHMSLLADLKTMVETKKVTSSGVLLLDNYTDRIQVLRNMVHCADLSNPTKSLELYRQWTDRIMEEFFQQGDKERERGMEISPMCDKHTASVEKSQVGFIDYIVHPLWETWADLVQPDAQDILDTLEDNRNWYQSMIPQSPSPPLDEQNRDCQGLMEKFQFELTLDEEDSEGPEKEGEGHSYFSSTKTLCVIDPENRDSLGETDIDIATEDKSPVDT
In short: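 Live HEK293 cells with a modified cyclic nucleotide-gated (CNG) channel report intracellular cAMP via membrane-potential dye fluorescence (ex 535/em 590 nm). Endogenous PDE-IV was targeted. Compounds were tested at up to 22.9 uM final; RO 20-1724 100 uM served as control.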

[12] = target: Cytochrome P450 3A4 (Homo sapiens) (UniProt P08684); experiment: qHTS Assay for Inhibitors and Substrates of Cytochrome P450 3A4 (AID 884); conditions: recombinant CYP3A4, Luciferin-PPXE luminescence; series mostly up to 57.1 µM; note: potency is the fitted concentration of half-maximal effect; nearly all actives have a fitted effect of over 50% in size
In short: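 Luminescent readout of luciferin produced by CYP3A4 (20 nM) dealkylation of Luciferin-PPXE, 25 uM (its KM). NADPH-driven reaction ran 60 min at RT after 10 min compound preincubation; data scaled to 57 uM ketoconazole as 100% inhibition.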

Row | Compound | Potency [1] | Potency [2] | Potency [3] | Potency [4] | Potency [5] | Potency [6] | Potency [7] | Potency [8] | Potency [9] | Potency [10] | Potency [11] | Potency [12]
1 | NCCCCNS(=O)(=O)c1ccc2c(Cl)cccc2c1 | > 46 µM | > 46 µM | inactive | 2 µM (active) | inactive | 0.0025 µM (active) | inactive | inactive | inactive | inactive | – | –
2 | Cc1cc(Cn2cnc3c2C[C@@H](C(=O)O)N(C(=O)C(c2ccccc2)c2ccccc2)C3)ccc1N(C)C | > 46 µM | > 46 µM | inactive | – | – | 1.58 µM (active) | – | inactive | inactive | inactive | – | –
3 | CC(=O)[C@H](CC(C)C)NC(=O)[C@@H](CC(C)C)NC(=O)[C@H](CC(C)C)NC(=O)OCc1ccccc1 | > 46 µM | > 46 µM | inactive | – | – | – | – | 0.335 µM (active) | inactive | inactive | inactive | –
4 | CCCCCCCC(=O)O[C@H](CC(=O)O)C[N+](C)(C)C | > 46 µM | > 46 µM | inactive | – | – | – | inactive | inactive | inactive | inactive | – | –
5 | CCS(=O)(=O)N1CCC[C@H]2CN3CCc4cc(OC)ccc4[C@@H]3C[C@@H]21 | > 46 µM | > 46 µM | inactive | – | inactive | – | inactive | inactive | inactive | inactive | – | 5.01 µM (active)
6 | C[C@@H]1c2ccccc2CN1CC1=NCCN1 | > 46 µM | > 46 µM | inactive | – | inactive | – | 50.1 µM (active) | inactive | inactive | inactive | inactive | –
